# Publication PMC7862700, “An all-to-all approach to the identification of sequence-specific readers for epigenetic DNA modifications on cytosine”
# Experiments:
# Assay in all cases: DAPPL (digital affinity profiling via proximity ligation, sequencing); 10 mM Tris-HCl pH 7.5, 50 mM NaCl, 1 mM DTT, 4% glycerol, room temperature, 30 min; GST-TFs on glutathione beads, 16-mer random dsDNA library, 0.1% formaldehyde crosslink after washing; high values mean tight binding
# Conditions in all cases: protein: recombinant; tags: N-terminal GST; dsDNA, one strand shown
# [1] = molecular target: T1, FLI1 (Homo sapiens, UniProt Q01543 1-452)
# T1 sequence: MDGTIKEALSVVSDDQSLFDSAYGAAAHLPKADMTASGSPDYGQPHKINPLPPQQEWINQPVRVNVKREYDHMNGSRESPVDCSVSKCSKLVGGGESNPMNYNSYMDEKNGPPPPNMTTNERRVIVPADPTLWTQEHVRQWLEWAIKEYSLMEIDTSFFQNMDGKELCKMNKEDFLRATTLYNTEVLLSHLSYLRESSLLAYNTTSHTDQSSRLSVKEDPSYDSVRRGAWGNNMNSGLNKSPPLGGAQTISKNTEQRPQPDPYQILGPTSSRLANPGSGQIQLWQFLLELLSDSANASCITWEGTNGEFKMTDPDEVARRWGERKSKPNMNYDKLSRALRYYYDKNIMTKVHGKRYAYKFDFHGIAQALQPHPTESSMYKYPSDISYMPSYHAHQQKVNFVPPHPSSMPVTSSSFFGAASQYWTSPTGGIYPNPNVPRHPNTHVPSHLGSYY
# In short: (§1)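 In yeast, human transcription factors were expressed with a GST fusion, then pulled down on glutathione beads and given DNA barcodes. Pooled with a tag-only sample, they were exposed to 200 nmole of a 16-mer random double-stranded DNA library (Tris/NaCl/DTT/glycerol buffer, room temperature, 30 min), washed, crosslinked with 0.1% formaldehyde, proximity-ligated using BsaI/T4 ligase for 1 h at 37 °C, PCR-amplified and read on an Illumina NextSeq500. Each hexamer's frequency of reads for a factor, divided by the matching frequency for the tag-only sample, gives the binding signal.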
# [2] = molecular target: T2, ELK1 (Homo sapiens, UniProt P19419 1-428)
# T2 sequence: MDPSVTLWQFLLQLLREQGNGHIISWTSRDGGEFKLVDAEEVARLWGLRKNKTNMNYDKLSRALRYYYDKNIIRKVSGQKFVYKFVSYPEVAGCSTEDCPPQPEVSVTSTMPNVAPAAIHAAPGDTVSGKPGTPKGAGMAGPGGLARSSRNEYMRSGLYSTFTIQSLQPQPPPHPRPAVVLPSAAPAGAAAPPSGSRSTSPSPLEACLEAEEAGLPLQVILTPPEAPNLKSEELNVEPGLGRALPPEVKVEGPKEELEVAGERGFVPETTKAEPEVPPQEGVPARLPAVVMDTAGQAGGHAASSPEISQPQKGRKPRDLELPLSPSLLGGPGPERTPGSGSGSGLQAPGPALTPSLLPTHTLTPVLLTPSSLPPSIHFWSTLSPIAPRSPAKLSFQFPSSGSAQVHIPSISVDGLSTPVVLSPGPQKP
# In short: as §1
# [3] = molecular target: T3, GABPA (Homo sapiens, UniProt Q06546 1-454)
# T3 sequence: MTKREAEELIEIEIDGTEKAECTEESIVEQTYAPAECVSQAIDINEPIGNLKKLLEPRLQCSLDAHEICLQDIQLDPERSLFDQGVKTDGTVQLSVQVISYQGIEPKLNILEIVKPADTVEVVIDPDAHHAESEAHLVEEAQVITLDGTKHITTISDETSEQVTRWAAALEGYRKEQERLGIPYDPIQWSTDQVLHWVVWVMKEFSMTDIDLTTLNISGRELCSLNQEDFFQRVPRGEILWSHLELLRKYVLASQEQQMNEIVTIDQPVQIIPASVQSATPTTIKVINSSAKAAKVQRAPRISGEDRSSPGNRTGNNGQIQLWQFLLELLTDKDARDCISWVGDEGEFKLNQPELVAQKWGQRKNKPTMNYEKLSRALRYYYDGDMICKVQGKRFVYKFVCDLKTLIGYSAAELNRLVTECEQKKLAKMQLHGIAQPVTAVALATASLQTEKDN
# In short: as §1
# [4] = molecular target: T4, ERG (Homo sapiens, UniProt P11308 1-479)
# T4 sequence: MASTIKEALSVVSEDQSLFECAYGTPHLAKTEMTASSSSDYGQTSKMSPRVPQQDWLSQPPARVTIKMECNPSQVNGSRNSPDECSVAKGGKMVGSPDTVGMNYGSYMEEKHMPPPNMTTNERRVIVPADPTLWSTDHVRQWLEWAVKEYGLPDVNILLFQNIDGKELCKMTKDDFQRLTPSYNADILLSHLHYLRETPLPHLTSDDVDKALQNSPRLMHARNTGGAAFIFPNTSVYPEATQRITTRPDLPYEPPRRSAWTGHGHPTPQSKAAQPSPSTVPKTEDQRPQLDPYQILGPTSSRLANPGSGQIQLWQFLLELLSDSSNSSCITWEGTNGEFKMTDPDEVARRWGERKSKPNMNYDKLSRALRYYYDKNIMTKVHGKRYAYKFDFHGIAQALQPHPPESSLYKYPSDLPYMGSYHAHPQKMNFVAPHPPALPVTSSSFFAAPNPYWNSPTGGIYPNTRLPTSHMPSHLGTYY
# In short: as §1
# [5] = molecular target: ELF1 (Homo sapiens, UniProt P32519 1-619)
# In short: as §1
# [6] = molecular target: T5, EHF (Homo sapiens, UniProt Q9NZC4 1-300)
# T5 sequence: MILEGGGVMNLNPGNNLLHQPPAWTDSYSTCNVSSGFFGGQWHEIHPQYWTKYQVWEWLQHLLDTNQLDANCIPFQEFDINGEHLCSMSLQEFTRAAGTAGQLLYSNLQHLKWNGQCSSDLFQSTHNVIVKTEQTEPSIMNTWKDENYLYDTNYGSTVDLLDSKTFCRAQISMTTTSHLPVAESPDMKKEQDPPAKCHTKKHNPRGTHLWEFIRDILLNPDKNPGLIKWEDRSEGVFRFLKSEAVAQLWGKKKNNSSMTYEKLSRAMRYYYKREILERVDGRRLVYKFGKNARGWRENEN
# In short: as §1
# [7] = molecular target: SPI1 (Homo sapiens, UniProt P17947 1-270)
# In short: as §1
# [8] = molecular target: SPIB (Homo sapiens, UniProt Q01892 1-262)
# In short: as §1
# [9] = molecular target: T6, ELK3 (Homo sapiens, UniProt P41970 1-407)
# T6 sequence: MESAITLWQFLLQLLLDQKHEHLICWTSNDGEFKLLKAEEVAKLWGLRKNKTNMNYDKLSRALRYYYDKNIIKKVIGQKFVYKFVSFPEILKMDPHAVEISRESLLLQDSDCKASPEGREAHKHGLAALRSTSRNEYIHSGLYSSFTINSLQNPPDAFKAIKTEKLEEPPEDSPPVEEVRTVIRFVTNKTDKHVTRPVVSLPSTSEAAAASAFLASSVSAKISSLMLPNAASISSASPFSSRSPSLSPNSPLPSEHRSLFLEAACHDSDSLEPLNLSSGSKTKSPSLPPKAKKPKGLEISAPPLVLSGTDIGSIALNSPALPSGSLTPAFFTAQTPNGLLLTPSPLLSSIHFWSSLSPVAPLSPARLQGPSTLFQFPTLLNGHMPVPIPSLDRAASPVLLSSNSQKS
# In short: as §1
# [10] = molecular target: T7, FEV (Homo sapiens, UniProt Q99581 1-238)
# T7 sequence: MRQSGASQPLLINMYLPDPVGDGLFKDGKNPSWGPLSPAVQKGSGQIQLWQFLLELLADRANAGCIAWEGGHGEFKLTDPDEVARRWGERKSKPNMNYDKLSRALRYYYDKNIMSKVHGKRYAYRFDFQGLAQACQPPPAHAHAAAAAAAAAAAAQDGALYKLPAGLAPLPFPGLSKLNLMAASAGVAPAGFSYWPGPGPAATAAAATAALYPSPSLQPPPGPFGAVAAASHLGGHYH
# In short: as §1
# [11] = molecular target: ETV5 (Homo sapiens, UniProt P41161 1-510)
# In short: as §1
# [12] = molecular target: T8, SPIC (Homo sapiens, UniProt Q8N5J4 1-248)
# T8 sequence: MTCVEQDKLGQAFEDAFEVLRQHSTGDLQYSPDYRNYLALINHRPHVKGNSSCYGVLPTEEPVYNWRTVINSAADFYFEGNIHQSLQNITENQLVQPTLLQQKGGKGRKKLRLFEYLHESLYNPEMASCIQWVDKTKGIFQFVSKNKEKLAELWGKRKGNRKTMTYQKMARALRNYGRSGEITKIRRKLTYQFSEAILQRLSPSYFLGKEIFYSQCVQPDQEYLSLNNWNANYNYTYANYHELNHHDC
# In short: as §1
# [13] = molecular target: ELF4 (Homo sapiens, UniProt Q99607 1-663)
# In short: as §1
# [14] = molecular target: T9, ELK4 (Homo sapiens, UniProt P28324-2 1-405)
# T9 sequence: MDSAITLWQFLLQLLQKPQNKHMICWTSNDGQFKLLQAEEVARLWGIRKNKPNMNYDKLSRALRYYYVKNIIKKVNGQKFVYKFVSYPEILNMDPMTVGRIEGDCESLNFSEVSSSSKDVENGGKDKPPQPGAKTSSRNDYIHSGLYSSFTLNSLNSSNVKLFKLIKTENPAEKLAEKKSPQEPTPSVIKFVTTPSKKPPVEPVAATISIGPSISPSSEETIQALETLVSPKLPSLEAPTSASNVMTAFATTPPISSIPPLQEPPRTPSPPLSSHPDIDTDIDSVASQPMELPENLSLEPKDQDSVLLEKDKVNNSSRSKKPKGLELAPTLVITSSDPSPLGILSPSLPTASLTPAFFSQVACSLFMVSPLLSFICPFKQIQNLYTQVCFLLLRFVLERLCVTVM
# In short: as §1
# [15] = molecular target: T10, ETV2 (Homo sapiens, UniProt O00321 1-342)
# T10 sequence: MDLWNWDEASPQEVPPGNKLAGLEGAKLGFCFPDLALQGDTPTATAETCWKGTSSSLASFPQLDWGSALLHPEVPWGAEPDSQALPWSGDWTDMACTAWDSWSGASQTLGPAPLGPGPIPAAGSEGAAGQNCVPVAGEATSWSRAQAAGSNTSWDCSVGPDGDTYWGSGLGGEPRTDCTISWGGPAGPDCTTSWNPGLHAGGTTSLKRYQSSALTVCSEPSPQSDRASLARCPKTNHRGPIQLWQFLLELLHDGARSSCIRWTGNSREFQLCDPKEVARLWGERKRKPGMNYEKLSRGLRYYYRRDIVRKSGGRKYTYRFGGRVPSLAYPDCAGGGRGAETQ
# In short: as §1
# [16] = molecular target: T11, ELF3 (Homo sapiens, UniProt P78545 1-371)
# T11 sequence: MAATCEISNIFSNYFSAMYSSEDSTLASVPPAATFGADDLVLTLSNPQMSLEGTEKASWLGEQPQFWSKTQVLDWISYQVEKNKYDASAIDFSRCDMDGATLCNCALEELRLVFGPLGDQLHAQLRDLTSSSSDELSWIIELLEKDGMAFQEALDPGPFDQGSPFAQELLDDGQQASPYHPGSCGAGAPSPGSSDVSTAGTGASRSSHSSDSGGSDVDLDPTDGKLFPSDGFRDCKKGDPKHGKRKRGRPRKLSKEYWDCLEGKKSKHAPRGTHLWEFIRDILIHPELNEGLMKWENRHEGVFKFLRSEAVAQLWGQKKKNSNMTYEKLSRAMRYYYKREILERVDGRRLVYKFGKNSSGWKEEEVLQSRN
# In short: as §1
# [17] = molecular target: CRX (Homo sapiens, UniProt O43186 1-299)
# In short: as §1
# [18] = molecular target: ETV1 (Homo sapiens, UniProt P50549 1-477)
# In short: as §1
# Chain of CRX (O43186 whole entry): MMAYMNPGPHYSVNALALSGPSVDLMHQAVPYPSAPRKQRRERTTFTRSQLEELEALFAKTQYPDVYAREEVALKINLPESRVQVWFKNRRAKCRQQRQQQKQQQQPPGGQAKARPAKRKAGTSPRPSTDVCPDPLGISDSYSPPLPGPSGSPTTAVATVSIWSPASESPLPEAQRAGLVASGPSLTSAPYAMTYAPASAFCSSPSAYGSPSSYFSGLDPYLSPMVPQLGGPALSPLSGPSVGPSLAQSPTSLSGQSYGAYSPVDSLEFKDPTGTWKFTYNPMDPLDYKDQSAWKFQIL
# Chain of ELF4 (Q99607 whole entry): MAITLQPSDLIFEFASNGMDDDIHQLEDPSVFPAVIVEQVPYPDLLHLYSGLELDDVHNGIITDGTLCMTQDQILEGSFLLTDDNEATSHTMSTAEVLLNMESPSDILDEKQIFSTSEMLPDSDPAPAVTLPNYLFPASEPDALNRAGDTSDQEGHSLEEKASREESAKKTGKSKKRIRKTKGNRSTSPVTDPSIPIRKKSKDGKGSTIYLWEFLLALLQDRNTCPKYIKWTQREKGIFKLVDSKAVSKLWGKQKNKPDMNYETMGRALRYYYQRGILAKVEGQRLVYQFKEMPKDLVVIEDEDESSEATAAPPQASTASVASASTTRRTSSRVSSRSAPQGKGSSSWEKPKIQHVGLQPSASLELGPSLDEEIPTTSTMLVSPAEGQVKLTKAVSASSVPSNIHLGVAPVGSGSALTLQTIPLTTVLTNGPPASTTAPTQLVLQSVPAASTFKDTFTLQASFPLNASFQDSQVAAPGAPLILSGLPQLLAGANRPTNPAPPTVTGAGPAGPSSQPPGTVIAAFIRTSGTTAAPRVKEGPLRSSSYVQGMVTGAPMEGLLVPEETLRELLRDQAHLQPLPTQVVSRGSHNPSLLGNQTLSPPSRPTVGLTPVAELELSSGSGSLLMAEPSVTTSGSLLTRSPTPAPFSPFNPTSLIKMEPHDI
# Chain of ETV5 (P41161 whole entry): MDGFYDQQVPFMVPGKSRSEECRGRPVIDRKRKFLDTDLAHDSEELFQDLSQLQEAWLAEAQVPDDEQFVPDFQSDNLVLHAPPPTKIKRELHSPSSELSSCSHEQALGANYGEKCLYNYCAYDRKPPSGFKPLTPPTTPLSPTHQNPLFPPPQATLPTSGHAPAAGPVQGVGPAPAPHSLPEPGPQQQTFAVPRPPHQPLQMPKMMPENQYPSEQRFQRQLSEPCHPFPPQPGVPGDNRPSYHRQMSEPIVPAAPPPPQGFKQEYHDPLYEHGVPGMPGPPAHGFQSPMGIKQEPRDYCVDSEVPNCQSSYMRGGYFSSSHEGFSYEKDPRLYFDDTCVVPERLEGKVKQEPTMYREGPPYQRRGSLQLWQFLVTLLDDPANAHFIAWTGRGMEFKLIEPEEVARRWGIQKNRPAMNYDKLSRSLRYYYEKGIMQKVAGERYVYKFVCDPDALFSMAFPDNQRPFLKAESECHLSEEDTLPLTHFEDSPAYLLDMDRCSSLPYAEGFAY
# Chain of ELF1 (P32519 whole entry): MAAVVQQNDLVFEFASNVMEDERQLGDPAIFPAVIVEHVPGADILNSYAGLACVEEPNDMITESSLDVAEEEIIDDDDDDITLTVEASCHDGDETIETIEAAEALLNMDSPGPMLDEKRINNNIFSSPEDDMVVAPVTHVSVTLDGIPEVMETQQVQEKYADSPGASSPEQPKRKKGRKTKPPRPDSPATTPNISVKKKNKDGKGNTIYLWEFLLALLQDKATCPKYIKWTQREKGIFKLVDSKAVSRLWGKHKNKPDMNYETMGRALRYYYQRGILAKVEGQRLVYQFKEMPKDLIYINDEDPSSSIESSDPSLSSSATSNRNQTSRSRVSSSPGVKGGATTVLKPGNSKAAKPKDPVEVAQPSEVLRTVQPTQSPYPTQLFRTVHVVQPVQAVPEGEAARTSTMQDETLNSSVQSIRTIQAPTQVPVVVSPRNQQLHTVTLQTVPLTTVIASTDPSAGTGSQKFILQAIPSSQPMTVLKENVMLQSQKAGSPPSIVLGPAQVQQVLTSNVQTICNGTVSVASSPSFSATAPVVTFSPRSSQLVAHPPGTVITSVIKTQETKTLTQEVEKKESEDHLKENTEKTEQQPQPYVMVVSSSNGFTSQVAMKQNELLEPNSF
# Chain of SPIB (Q01892 whole entry): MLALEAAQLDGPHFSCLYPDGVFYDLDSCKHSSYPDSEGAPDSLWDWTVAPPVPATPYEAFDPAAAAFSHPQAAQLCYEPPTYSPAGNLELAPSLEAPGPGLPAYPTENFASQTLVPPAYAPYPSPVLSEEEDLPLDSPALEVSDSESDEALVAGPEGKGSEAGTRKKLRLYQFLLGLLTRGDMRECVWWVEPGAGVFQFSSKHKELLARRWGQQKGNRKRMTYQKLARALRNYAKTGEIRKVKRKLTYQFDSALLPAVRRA
# Chain of ETV1 (P50549 whole entry): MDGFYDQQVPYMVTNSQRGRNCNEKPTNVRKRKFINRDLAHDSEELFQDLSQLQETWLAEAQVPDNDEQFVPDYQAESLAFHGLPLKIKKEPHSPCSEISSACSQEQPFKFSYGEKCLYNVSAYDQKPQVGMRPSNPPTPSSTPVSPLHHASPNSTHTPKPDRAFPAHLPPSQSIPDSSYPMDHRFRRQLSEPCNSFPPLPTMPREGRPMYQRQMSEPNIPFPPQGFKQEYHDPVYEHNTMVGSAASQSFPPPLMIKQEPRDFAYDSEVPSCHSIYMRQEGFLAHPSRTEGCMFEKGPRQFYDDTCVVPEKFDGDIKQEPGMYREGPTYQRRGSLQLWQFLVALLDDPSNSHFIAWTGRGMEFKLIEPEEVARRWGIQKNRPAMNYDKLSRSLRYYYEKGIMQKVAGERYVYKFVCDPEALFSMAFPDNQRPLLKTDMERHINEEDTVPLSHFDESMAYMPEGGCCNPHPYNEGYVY
sequence,measurement,setting,value
AAGCGG,binding signal,[1],"1.13 fold enrichment (6-mer frequency, TF over GST control)"
same,binding signal,[2],"1.05 fold enrichment (6-mer frequency, TF over GST control)"
same,binding signal,[3],"1.11 fold enrichment (6-mer frequency, TF over GST control)"
same,binding signal,[4],"1.1 fold enrichment (6-mer frequency, TF over GST control)"
same,binding signal,[5],"1.11 fold enrichment (6-mer frequency, TF over GST control)"
same,binding signal,[6],"1.15 fold enrichment (6-mer frequency, TF over GST control)"
same,binding signal,[7],"1.81 fold enrichment (6-mer frequency, TF over GST control)"
same,binding signal,[8],"1.03 fold enrichment (6-mer frequency, TF over GST control)"
same,binding signal,[9],"1.11 fold enrichment (6-mer frequency, TF over GST control)"
same,binding signal,[10],"1.12 fold enrichment (6-mer frequency, TF over GST control)"
same,binding signal,[11],"1.27 fold enrichment (6-mer frequency, TF over GST control)"
same,binding signal,[12],"1.31 fold enrichment (6-mer frequency, TF over GST control)"
same,binding signal,[13],"1.01 fold enrichment (6-mer frequency, TF over GST control)"
same,binding signal,[14],"1.14 fold enrichment (6-mer frequency, TF over GST control)"
same,binding signal,[15],"1.19 fold enrichment (6-mer frequency, TF over GST control)"
same,binding signal,[16],"1.17 fold enrichment (6-mer frequency, TF over GST control)"
same,binding signal,[17],"1.11 fold enrichment (6-mer frequency, TF over GST control)"
same,binding signal,[18],"1.1 fold enrichment (6-mer frequency, TF over GST control)"
